PubChem BioAssay (NCATS)
Inconclusive results are not listed. Calls of active or inactive are those of the source. Calls come from the whole dose curve; as a rule, active = well fitted curve in the direction sought with a large enough effect; inconclusive = small, poorly fitted or top-dose-only effect, or another doubt; inactive = no such curve, though single readings can be large; an effect the other way counts as inactive or inconclusive.

Assays:
[1] = target: Cellular tumor antigen p53 (Homo sapiens) (UniProt P04637); assay: Primary qHTS for small molecule compounds that upregulate eGFP-tagged delta133p53alpha (in N-terminal) cells. (AID 2060322); conditions: NCI-H358 eGFP-delta133p53alpha fluorescence, 24 h; activation: stronger effect = higher value;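 note: cells pre-induced with doxycycline then dosed without doxycycline; series mostly up to about 56 µM; 0% = DMSO vehicle and 100% = reference activator; nearly all actives have a fitted effect of over 75% in size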
Summary of the method: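 NCI-H358 cells pre-induced 24 h with 10 ng/ml doxycycline for eGFP-delta133p53alpha, plated dox-free and exposed 24 h at 37C to titrated compounds. Fixed, Hoechst-stained; gated GFP peak intensity by laser scanning cytometry, normalized to DMSO (0%) and 57.5 uM 5-azacytidine (100%).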

[2] = target: Aldehyde dehydrogenase, mitochondrial (Homo sapiens) (UniProt P05091); assay: qHTS for Inhibitors of the Aldehyde Dehydrogenase Family (ALDH2) Primary screen (AID 2061308);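 note: plate controls were vehicle for no effect and reference inhibitor for full effect; nearly all actives have a fitted effect of over 55% in size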
[3] = target: Retinaldehyde dehydrogenase 3 (Homo sapiens) (UniProt P47895); assay: qHTS for Inhibitors of the Aldehyde Dehydrogenase Family (ALDH1A3) Primary screen (AID 2061315);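 note: plate controls were DMSO vehicle for no effect and reference inhibitor for full effect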

Cellular tumor antigen p53 (Homo sapiens), sequence (P04637 whole entry, looked up): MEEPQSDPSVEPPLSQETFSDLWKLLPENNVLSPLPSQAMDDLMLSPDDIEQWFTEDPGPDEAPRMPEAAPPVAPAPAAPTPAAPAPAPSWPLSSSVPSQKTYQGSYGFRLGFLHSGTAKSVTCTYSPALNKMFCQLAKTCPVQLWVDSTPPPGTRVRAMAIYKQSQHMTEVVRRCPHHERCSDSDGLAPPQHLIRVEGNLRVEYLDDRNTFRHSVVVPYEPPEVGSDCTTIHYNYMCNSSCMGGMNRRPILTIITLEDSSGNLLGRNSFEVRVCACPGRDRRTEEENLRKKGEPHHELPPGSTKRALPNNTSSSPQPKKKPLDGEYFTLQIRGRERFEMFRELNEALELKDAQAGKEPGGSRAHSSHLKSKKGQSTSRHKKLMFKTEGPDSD

CN1c2c(nc(N)[nH]c2=O)NC[C@@H]1CNc1ccc(C(=O)N[C@@H](CCC(=O)O)C(=O)O)cc1
inactive: activation [1] -8.33% | Potency [2] | Potency [3]

CN1C(=O)N(c2cc(Cl)cc(Cl)c2)C(=O)[C@@]1(C)Cc1ccc(Br)cc1
inactive: activation [1] 5% | Potency [2] | Potency [3]

CCc1ccc(Cc2ccc3c(c2)[C@]2(OC3)O[C@H](CO)[C@@H](O)[C@H](O)[C@H]2O)cc1
inactive: activation [1] 7% | Potency [2] | Potency [3]

CC1CC(O)C2(C)C(C(=O)O)=CCCC2C1(C)CCc1ccoc1 (configuration not stated)
inactive: activation [1] 8.93% | Potency [2] | Potency [3]

CC(=O)N[C@H]1[C@H](O[C@H]2CC[C@@]3(C)C(CC[C@]4(C)C3CC=C3C5CC(C)(C)CC[C@]5(C(=O)O)C(O)C[C@]34C)C2(C)C)O[C@H](CO[C@@H]2O[C@H](C)[C@H](O)[C@H](O)[C@H]2O[C@@H]2OC[C@@H](O)[C@H](O)[C@H]2O)[C@@H](O)[C@@H]1O (some centres not stated)
inactive: activation [1] 13.4% | Potency [2] | Potency [3]

O=C(OCC(O)CO[C@@H]1O[C@H](C(=O)O)[C@@H](O)[C@H](O)[C@H]1O)c1ccccc1 (some centres not stated)
inactive: activation [1] -13% | Potency [2] | Potency [3]

C=C(C)[C@@]1(O)C[C@@]2(C)C(=CC1=O)CC[C@@H](O)[C@@H]2C
inactive: activation [1] -3.82% | Potency [2] | Potency [3]

CC(C(=O)O)C1CCC2(C)C3C(=O)C=C4C(CCC(=O)C4(C)C)C3(C)CCC12C (configuration not stated)
inactive: activation [1] -15.2% | Potency [2] | Potency [3]

C[C@@H]1C(=O)O[C@H]2[C@H](O)C34[C@H]5C[C@@H](C(C)(C)C)C36[C@@H](OC(=O)[C@@H]6O)O[C@@]4(C(=O)O5)[C@@]12O (some centres not stated)
inactive: activation [1] 0.763% | Potency [2] | Potency [3]
